We go through 40 compounds from PubChem BioAssay (NCI).

This is part of a sample that, as a whole, favours compounds with a hit. Of some 83,000 tested, about 20% had one in any assay.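 Growth was measured after 48 h exposure to one concentration of compound in 96-well plates. Values under 10 count as active.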 A number with no mark means an inactive call. Active and inactive are the calls of the source.

For this test, the system named is MDA-MB-435 melanoma. Description: NCI-60 one-dose screen, 48 h (100 = growth as untreated, 0 = no growth, -100 = all killed). The conditions noted are these: 10 µM unless noted. As for the experimental part: Growth inhibition of the MDA-MB-435 human Melanoma tumor cell line is measured as a screen for anti-cancer activity. Cells are grown in 96 well plates and exposed to the test compound for 48 hours. Compounds are tested at a single concentration, which is 10^-5 M for most compounds. The reported endpoint is percent growth (GI% or GIPRCNT), where numbers from 0 - 100% represent growth inhibition, and numbers from -100% - 0 represent cell death. For example, a value of 40 represents 60% growth inhibition. A value of 0 means no net growth occurred over the course of the experiment. A value of -40 indicates 40% of cells at the beginning of the experiment died by the end of the experiment. A value of -100 means all cells are dead at the end of the experiment.
NCI-60 Human Tumor Cell Lines Screen was performed using the standard one-dose NCI protocol, which is described in more detail at https://dtp.cancer.gov/discovery_development/nci-60/default.htm.
Compounds with GIPRCNT values below 10 were considered active. Activity score was based on GIPRCNT using the following formula: […]
Score is 0 for GIPRCNT values of 100 or above, 50 for GIPRCNT values of 0, and 100 for GIPRCNT values of -100.
Regarding `CCn1cc(C(=O)O)c(=O)c2cc(F)c(N3CCN(S(=O)(=O)c4c(C)cc(C)cc4C)CC3)cc21`, the growth is 89.1%.

Consider `Nc1c(C(=O)Nc2cccc(C(F)(F)F)c2)sc2nc3c(cc12)C(O)CCC3` (stereo not given), for which the growth was -16.7% (active).

Take `COc1cc2nc(SCc3cc(OC)c(OC)c(OC)c3)n(Cc3ccccc3)c(=O)c2cc1OC`: the growth was -20.3% (active).

In the case of `CCC(c1ccc(OC)cc1)C(CC)c1ccc(OCC[N+](C)(C)C)cc1` (stereo not given), the growth was 59.8%.

In the case of `CCCC1OC(c2ccc(C(C)C)cc2)OCC1CC` (stereo not given), the growth is 105%.

As to `CN(C)c1ccc(/C=C\N=Nc2ccc(Br)cc2)cc1`, the growth is 41.7%.

As for `Cc1ccccc1C(=O)c1ccccc1C(=O)O`, the growth was 105%.

As for `Clc1nc(Cl)c2ncn(C/C=C/Cn3cnc4c(Cl)nc(Cl)nc43)c2n1`, the growth was 98.3%.

In the case of `Cc1cc(C)c(S(=O)(=O)N2CCN(c3cc4c(cc3F)c(=O)c(C(=O)O)cn4C3CC3)CC2)c(C)c1`, the growth was 76.1%.

Regarding `Nc1ccccc1C#C/C=C\C#Cc1cccc(O)c1`, the growth was 6.89% (active).

For `COc1cc(NCCN=C(N)NC(N)=NC(C)C)c2ncccc2c1`, the growth is 103%.

As to `CCn1c(=O)c2c(=O)c3c4c(oc3oc2c2ccccc21)C(=O)c1ccccc1C4=O`, the growth is 95.9%.

Regarding `NC(N)=NC(N)=Nc1ccccc1-c1ccccc1`, the growth is 103%.

For the compound `O=c1c2cccc3c(Nc4ccc(F)cc4)ccc(c32)c2nc3ccccc3n12`, the growth is 99.6%.

On to `COc1ccc(C2CC(=O)Nc3c2c(C)nn3-c2nc3ccccc3[nH]2)cc1OC` (stereo not given), for which the growth was 24.7%.

For `O=C1C2=C(C(=O)c3c(O)ccc(O)c31)N(c1cccnc1)Cc1ccccc1O2`, the growth was -14.2% (active).

Consider `Cc1ccnc2nc(C(=O)OCC(=O)Nc3ccc(-c4ccccc4)cc3)nn12`, for which the growth is 107%.

Take `Cc1oc2nc[nH]c(=O)c2c1C(=O)/C=C/c1ccc(Cl)cc1`: the growth was 6.74% (active).

Turning to `CCn1cc(C(=O)O)c(=O)c2cc(F)c(N3CCN(S(=O)(=O)c4ccc(Cl)cc4Cl)CC3)cc21`, the growth was 12.8%.

For `Cc1cc(C(=O)O)c(N)c(C)n1`, the growth was 107%.

`COc1ccc(Cn2cc(COc3cc(/C=C/C(=O)c4cc(OC)c(OC)c(OC)c4)ccc3OC)nn2)cc1`: the growth was 12.5%.

Take `O=C(c1c[nH]c2ccccc12)C(Sc1nc2ccccc2c(=O)[nH]1)c1ccccc1` (stereo not given): the growth is 115%.

As to `C/C1=C\CCC2(C)OC2CC2CCC(C)(O)C(CC1)C2(C)C` (stereo not given), the growth is 110%.

Consider `COc1cc(CCn2nnc3c(Nc4ccc(N5CCOCC5)cc4)ncnc32)cc(OC)c1`, for which the growth was 68.2%.

Take `COC1=CC(c2ccc[nH]2)=N/C1=C\c1[nH]c(C)c(C(=O)CCCCC(=O)Nc2ccccc2)c1C`: the growth was 17%.

With `CC/C=C\C/C=C\C[C@H]1C/C=C2/C(=O)C=C[C@H]2C/C=C\CCC(=O)O1`, the growth was 3.37% (active).

With `c1ccn2nnnc2c1`, the growth is 99.5%.

For the compound `COc1ccc(C2CC(c3cccs3)=NN2c2ccc(S(=O)(=O)NC(=O)NCc3cccc(OC)c3)cc2)cc1` (stereo not given), the growth is 52.3%.

As to `CCCCCCCCCN1C(=O)/C(=c2\sc3n(c2=O)C2C(NN=3)N(CC)C(=O)N2CC)c2ccccc21` (stereo not given), the growth is -9.54% (active).

`CCCCCCCN(CCCCCCC)C(=N)c1ccc(OC)c2ccccc12`: the growth was -98.7% (active).

With `CCCCOc1nc2c(C)cccc2cc1C1CNC(=O)c2ccccc2N1` (stereo not given), the growth was 4.51% (active).

Take `Cc1sc2nc(CSc3nnc(-c4ccco4)o3)[nH]c(=O)c2c1C`: the growth was 105%.

Regarding `COc1ccc(OC)c(-c2ccc(-c3ccccc3N)c3[nH]c4ccccc4c23)c1`, the growth is 105%.

Regarding `CC(Br)C(O)c1cc2c(cc1Br)OCO2` (stereo not given), the growth is 110%.

`COc1ccc(NC(=O)/N=c2\oc3c(OC)cccc3cc2-c2cc3ccccc3[nH]2)cc1`: the growth was 82.6%.

Regarding `O=c1oc2cc(OS(=O)(=O)c3ccc(F)cc3)ccc2c2c1CCCCC2`, the growth is 78.5%.

Take `CC(C)CCN(CCCNc1c2c(nc3ccccc13)CCCC2)CCC(C)C`: the growth was 89.3%.

For the compound `COc1ccc(-c2nc(-c3ccccc3)c(-c3ccccc3)n2C2CC2)cc1OC1CCCCC1`, the growth was 72.5%.

As to `Cc1ccc2nc(-c3c(N)n[nH]c3CCCO)[nH]c(=O)c2c1`, the growth was 110%.

As to `COc1cc2oc(-c3cccc(NC(=O)Nc4ccc5c(c4)OCO5)c3)cc(=O)c2c(OC)c1OC`, the growth was 68.7%.
